The first assay in a line: qHTS profiling of the MIPE4 collection as inhibitors of Plasmodium falciparum (3D7) proliferation (AID 743344).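 Note: scaled between DMSO vehicle wells and 0.29 µM artemisinin as full inhibition.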 The settings on record: P. falciparum 3D7 in erythrocytes, SYBR Green DNA fluorescence, 72 h; at 28.5 µM unless noted. In outline:
(§1)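 Parasite DNA was quantified by SYBR Green I fluorescence (ex 485, em 535 nm) after overnight lysis in saponin/Triton buffer at room temperature. Cultures at 0.3% parasitemia and 2.5% hematocrit were first exposed to compound for 72 h at 37 C; signals were normalised to artemisinin (0.29 uM) and vehicle wells.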
As for `COC1(CS(=O)c2ccccc2)CCN(CCc2c[nH]c3ccc(F)cc23)CC1` (stereo not drawn), the parasite growth, % of DMSO control worked out at 36.7%.

`C[C@@H]1[C@@H](CC(C[C@H]2O[C@@H]3O[C@]4(C)CC[C@@H]5[C@H](C)CC[C@@H]([C@H]2C)[C@@]35OO4)C[S+](=O)([O-])c2ccc(COC(=O)N(C)C)cc2)O[C@@H]2O[C@]3(C)CC[C@H]4[C@H](C)CC[C@@H]1[C@@]24OO3` (stereo partly drawn) showed a parasite growth, % of DMSO control of 25.5%.

`CCCC(C)(COC(N)=O)COC(=O)NC(C)C` (stereo not drawn) came in with a parasite growth, % of DMSO control of 93%.

Turning to `C=C(C)[C@H]1Cc2c(ccc3c2O[C@@H]2COc4cc(OC)c(OC)cc4[C@@H]2C3=O)O1`, the parasite growth, % of DMSO control is 86.6%.

Regarding `Cn1c(CCCC(=O)O)nc2cc(N(CCCl)CCCl)ccc21`, the parasite growth, % of DMSO control amounted to 97.1%.

With `COc1ccc(C(=O)c2c(C)n(CCN3CCOCC3)c3ccccc23)cc1`, the parasite growth, % of DMSO control is 90.6%.

Another assay can be described thus: qHTS profiling of the MIPE4 collection as inhibitors of Plasmodium falciparum (DD2) proliferation (AID 743345). The settings on record: P. falciparum Dd2 in erythrocytes, SYBR Green DNA, 72 h; at 28.5 µM unless noted. In outline: as §1
A general note: qHTS replaces the single test concentration by a dilution series.
Consider `CNCC(O)c1ccc(O)cc1` (stereo not drawn), for which the parasite growth remaining, % of DMSO control (lower = more inhibition) was 99.8%.

Consider `CC(O)(CS(=O)(=O)c1ccc(F)cc1)C(=O)Nc1ccc(C#N)c(C(F)(F)F)c1` (stereo not drawn), for which the parasite growth remaining, % of DMSO control (lower = more inhibition) amounted to 102%.

As for `CN(C)CCN(C)CCc1ccc(Cl)c(Cl)c1`, the parasite growth remaining, % of DMSO control (lower = more inhibition) was found to be 32%.

For `Cn1cc(C2=C(c3cn(C4CCN(Cc5ccccn5)CC4)c4ccccc34)C(=O)NC2=O)c2ccccc21`, the parasite growth remaining, % of DMSO control (lower = more inhibition) is 19.9%.

Consider `CC1=C2C[C@@H]3[C@@H](CC=C4C[C@@H](O)CC[C@@]43C)[C@@H]2CC[C@]12O[C@H]1C[C@H](C)CN[C@H]1[C@H]2C`, for which the parasite growth remaining, % of DMSO control (lower = more inhibition) is 16.2%.

In the case of `O=C(O)C(=O)c1cn(Cc2ccccc2)c2ccc(-c3ccc(OC(F)(F)F)cc3)cc12`, the parasite growth remaining, % of DMSO control (lower = more inhibition) was 108%.

As for `C[C@@H]1[C@@H](C(=O)C[C@H]2O[C@@H]3O[C@]4(C)CC[C@@H]5[C@H](C)CC[C@@H]([C@H]2C)[C@@]35OO4)O[C@@H]2O[C@]3(C)CC[C@H]4[C@H](C)CC[C@@H]1[C@@]24OO3`, the parasite growth remaining, % of DMSO control (lower = more inhibition) came to 7.59%.

On to `CNC(=O)N1N=C(c2ccc(N)cc2)c2cc3c(cc2CC1C)OCO3` (stereo not drawn), for which the parasite growth remaining, % of DMSO control (lower = more inhibition) came to 107%.

As for `Cc1cc(SCc2sc(-c3ccc(C(F)(F)F)c(F)c3)nc2C)ccc1OCC(=O)O`, the parasite growth remaining, % of DMSO control (lower = more inhibition) was found to be 88.1%.

Consider `CNC(=O)c1ccc(N2C(=S)N(c3ccc(C#N)c(C(F)(F)F)c3)C(=O)C23CCC3)cc1F`, for which the parasite growth remaining, % of DMSO control (lower = more inhibition) came out at 81.7%.

On to `C[C@@H]1O[C@@H](O[C@H]2C[C@@H](O)[C@]3(CO)[C@H]4[C@H](O)C[C@]5(C)[C@@H](C6=CC(=O)OC6)CC[C@]5(O)[C@@H]4CC[C@]3(O)C2)[C@H](O)[C@H](O)[C@H]1O`, for which the parasite growth remaining, % of DMSO control (lower = more inhibition) was 95.7%.

With `O=c1c(O)c(-c2ccc(O)c(O)c2)oc2cc(O)cc(O)c12`, the parasite growth remaining, % of DMSO control (lower = more inhibition) amounted to 39%.

For the molecule `Cc1sc2c(c1C)C(c1ccc(Cl)cc1)=N[C@@H](CC(=O)OC(C)(C)C)c1nnc(C)n1-2`, the parasite growth remaining, % of DMSO control (lower = more inhibition) came out at 24.4%.

For the molecule `COC1(CS(=O)c2ccccc2)CCN(CCc2c[nH]c3ccc(F)cc23)CC1` (stereo not drawn), the parasite growth remaining, % of DMSO control (lower = more inhibition) stood at 55.9%.

In the case of `C[C@@H]1[C@@H](CC(C[C@H]2O[C@@H]3O[C@]4(C)CC[C@@H]5[C@H](C)CC[C@@H]([C@H]2C)[C@@]35OO4)C[S+](=O)([O-])c2ccc(COC(=O)N(C)C)cc2)O[C@@H]2O[C@]3(C)CC[C@H]4[C@H](C)CC[C@@H]1[C@@]24OO3` (stereo partly drawn), the parasite growth remaining, % of DMSO control (lower = more inhibition) worked out at 6.65%.

For the molecule `CCCC(C)(COC(N)=O)COC(=O)NC(C)C` (stereo not drawn), the parasite growth remaining, % of DMSO control (lower = more inhibition) was 91%.

In the case of `C=C(C)[C@H]1Cc2c(ccc3c2O[C@@H]2COc4cc(OC)c(OC)cc4[C@@H]2C3=O)O1`, the parasite growth remaining, % of DMSO control (lower = more inhibition) turned out to be 94.4%.

With `Cn1c(CCCC(=O)O)nc2cc(N(CCCl)CCCl)ccc21`, the parasite growth remaining, % of DMSO control (lower = more inhibition) is 81.5%.

As for `COc1ccc(C(=O)c2c(C)n(CCN3CCOCC3)c3ccccc23)cc1`, the parasite growth remaining, % of DMSO control (lower = more inhibition) turned out to be 95.8%.

A short description of a further assay: qHTS profiling of the MIPE4 collection as inhibitors of Plasmodium falciparum (DD2) proliferation (Rep 2) (AID 743346). The note with it: P. falciparum Dd2 in erythrocytes, SYBR Green DNA, 72 h; at 28.5 µM unless noted. In outline: as §1
With `CNCC(O)c1ccc(O)cc1` (stereo not drawn), the parasite growth, % of control (lower = inhibition) came out at 71%.

For `CC(O)(CS(=O)(=O)c1ccc(F)cc1)C(=O)Nc1ccc(C#N)c(C(F)(F)F)c1` (stereo not drawn), the parasite growth, % of control (lower = inhibition) was 64.8%.

Turning to `CN(C)CCN(C)CCc1ccc(Cl)c(Cl)c1`, the parasite growth, % of control (lower = inhibition) was found to be 18.2%.

In the case of `Cn1cc(C2=C(c3cn(C4CCN(Cc5ccccn5)CC4)c4ccccc34)C(=O)NC2=O)c2ccccc21`, the parasite growth, % of control (lower = inhibition) was determined as 21.1%.

On to `CC1=C2C[C@@H]3[C@@H](CC=C4C[C@@H](O)CC[C@@]43C)[C@@H]2CC[C@]12O[C@H]1C[C@H](C)CN[C@H]1[C@H]2C`, for which the parasite growth, % of control (lower = inhibition) came out at 33.5%.

Take `O=C(O)C(=O)c1cn(Cc2ccccc2)c2ccc(-c3ccc(OC(F)(F)F)cc3)cc12`: the parasite growth, % of control (lower = inhibition) stood at 77.4%.

Turning to `C[C@@H]1[C@@H](C(=O)C[C@H]2O[C@@H]3O[C@]4(C)CC[C@@H]5[C@H](C)CC[C@@H]([C@H]2C)[C@@]35OO4)O[C@@H]2O[C@]3(C)CC[C@H]4[C@H](C)CC[C@@H]1[C@@]24OO3`, the parasite growth, % of control (lower = inhibition) was determined as 8.22%.

As to `CNC(=O)N1N=C(c2ccc(N)cc2)c2cc3c(cc2CC1C)OCO3` (stereo not drawn), the parasite growth, % of control (lower = inhibition) was 67.9%.

In the case of `Cc1cc(SCc2sc(-c3ccc(C(F)(F)F)c(F)c3)nc2C)ccc1OCC(=O)O`, the parasite growth, % of control (lower = inhibition) was 50.9%.

Turning to `CNC(=O)c1ccc(N2C(=S)N(c3ccc(C#N)c(C(F)(F)F)c3)C(=O)C23CCC3)cc1F`, the parasite growth, % of control (lower = inhibition) came to 45.4%.

Take `C[C@@H]1O[C@@H](O[C@H]2C[C@@H](O)[C@]3(CO)[C@H]4[C@H](O)C[C@]5(C)[C@@H](C6=CC(=O)OC6)CC[C@]5(O)[C@@H]4CC[C@]3(O)C2)[C@H](O)[C@H](O)[C@H]1O`: the parasite growth, % of control (lower = inhibition) is 124%.

For `Cc1sc2c(c1C)C(c1ccc(Cl)cc1)=N[C@@H](CC(=O)OC(C)(C)C)c1nnc(C)n1-2`, the parasite growth, % of control (lower = inhibition) turned out to be 29.2%.

As for `COC1(CS(=O)c2ccccc2)CCN(CCc2c[nH]c3ccc(F)cc23)CC1` (stereo not drawn), the parasite growth, % of control (lower = inhibition) was 66.8%.

As for `C[C@@H]1[C@@H](CC(C[C@H]2O[C@@H]3O[C@]4(C)CC[C@@H]5[C@H](C)CC[C@@H]([C@H]2C)[C@@]35OO4)C[S+](=O)([O-])c2ccc(COC(=O)N(C)C)cc2)O[C@@H]2O[C@]3(C)CC[C@H]4[C@H](C)CC[C@@H]1[C@@]24OO3` (stereo partly drawn), the parasite growth, % of control (lower = inhibition) worked out at 23.2%.

As to `CCCC(C)(COC(N)=O)COC(=O)NC(C)C` (stereo not drawn), the parasite growth, % of control (lower = inhibition) amounted to 119%.

On to `C=C(C)[C@H]1Cc2c(ccc3c2O[C@@H]2COc4cc(OC)c(OC)cc4[C@@H]2C3=O)O1`, for which the parasite growth, % of control (lower = inhibition) was determined as 35.5%.

In the case of `Cn1c(CCCC(=O)O)nc2cc(N(CCCl)CCCl)ccc21`, the parasite growth, % of control (lower = inhibition) came to 85.2%.

Turning to `COc1ccc(C(=O)c2c(C)n(CCN3CCOCC3)c3ccccc23)cc1`, the parasite growth, % of control (lower = inhibition) turned out to be 66.9%.

Values taken from PubChem BioAssay (NCATS).
